# Laboratory results reported in ChEMBL document CHEMBL2218924, “A broad activity screen in support of a chemogenomic map for kinase signalling research and drug discovery” (Biochem J, 2013).
# Biological target: Macrophage-stimulating protein receptor (Homo sapiens) (UniProt Q04912)
# Settings: at 10 µM
# Sequence of Macrophage-stimulating protein receptor (Homo sapiens) (Q04912 25-304 limits assumed): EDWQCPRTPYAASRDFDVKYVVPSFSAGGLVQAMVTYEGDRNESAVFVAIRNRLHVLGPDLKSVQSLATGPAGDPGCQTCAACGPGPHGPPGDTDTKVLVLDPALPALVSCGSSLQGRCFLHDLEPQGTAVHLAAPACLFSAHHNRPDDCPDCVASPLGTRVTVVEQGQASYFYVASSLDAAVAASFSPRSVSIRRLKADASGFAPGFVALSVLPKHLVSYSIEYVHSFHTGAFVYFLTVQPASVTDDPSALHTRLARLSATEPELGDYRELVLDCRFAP
# Sequence of Macrophage-stimulating protein receptor (Homo sapiens) (Q04912 310-1400 limits assumed): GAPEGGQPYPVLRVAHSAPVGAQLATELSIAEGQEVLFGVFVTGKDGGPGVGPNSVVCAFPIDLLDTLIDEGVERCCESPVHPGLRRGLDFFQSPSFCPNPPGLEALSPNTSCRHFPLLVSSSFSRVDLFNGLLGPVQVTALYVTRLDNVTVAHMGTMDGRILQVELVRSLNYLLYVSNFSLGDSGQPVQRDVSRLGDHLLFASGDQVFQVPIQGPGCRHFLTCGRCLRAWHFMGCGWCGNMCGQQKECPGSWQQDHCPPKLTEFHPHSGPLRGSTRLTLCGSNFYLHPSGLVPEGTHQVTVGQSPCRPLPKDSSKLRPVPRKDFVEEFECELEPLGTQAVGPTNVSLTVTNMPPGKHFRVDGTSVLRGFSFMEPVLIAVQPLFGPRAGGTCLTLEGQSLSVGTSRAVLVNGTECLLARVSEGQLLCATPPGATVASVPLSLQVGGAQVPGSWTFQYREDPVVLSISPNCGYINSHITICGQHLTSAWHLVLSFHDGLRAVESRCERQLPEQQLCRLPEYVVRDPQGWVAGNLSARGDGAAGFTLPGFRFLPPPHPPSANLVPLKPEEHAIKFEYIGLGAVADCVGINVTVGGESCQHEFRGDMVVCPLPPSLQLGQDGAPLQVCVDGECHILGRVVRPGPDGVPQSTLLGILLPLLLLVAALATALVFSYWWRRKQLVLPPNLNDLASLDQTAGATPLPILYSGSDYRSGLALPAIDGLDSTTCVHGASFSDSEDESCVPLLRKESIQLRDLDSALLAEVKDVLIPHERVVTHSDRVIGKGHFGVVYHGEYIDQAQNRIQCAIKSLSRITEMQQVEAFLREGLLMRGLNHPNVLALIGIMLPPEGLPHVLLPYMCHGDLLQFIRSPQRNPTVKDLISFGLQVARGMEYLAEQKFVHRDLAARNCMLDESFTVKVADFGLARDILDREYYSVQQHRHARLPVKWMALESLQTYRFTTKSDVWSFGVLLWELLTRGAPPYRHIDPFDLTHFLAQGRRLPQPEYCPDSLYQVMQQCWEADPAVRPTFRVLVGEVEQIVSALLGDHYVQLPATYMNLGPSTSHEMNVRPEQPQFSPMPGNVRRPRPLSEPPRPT
row,Structure (SMILES),residual activity [%]
1,O=C1NC(=O)C(c2cn(CCCO)c3ncccc23)=C1c1cnccn1,58
2,COc1ccc2c(c1)c(C1=C(c3c[nH]c4ccccc34)C(=O)NC1=O)cn2CCCN(C)C,56
3,Nc1nc(Nc2ccc(S(N)(=O)=O)cc2)nn1C(=O)c1c(F)cccc1F,33
4,CCCCc1c(-c2ccc(OC)cc2)[nH]c2nccnc12,103
5,CCN(CC)CCNC(=O)c1c(C)[nH]c(/C=C2\C(=O)Nc3ccc(Cl)cc32)c1C,40
6,COc1ccc(COc2ccc(Cc3cnc(N)nc3N)cc2OC)cc1,62
7,CC(C)N(CCC(=O)c1ccc2ccccc2c1)Cc1ccccc1,67
8,O=C1NC(=O)C(c2c[nH]c3ccccc23)=C1c1c[nH]c2ccccc12,70
9,N#C/C(=C1/Nc2ccccc2S1)c1ccnc(NCCc2cccnc2)n1,46
10,CN(C)S(=O)(=O)c1ccc2c(c1)/C(=C/c1cc3c([nH]1)CCCC3)C(=O)N2,83
11,COc1cc2c(cc1OC)-c1n[nH]c(Nc3cccc(F)c3)c1C2,68
12,NC(=O)c1ccc(-c2nc(-c3ccc4c(c3)OCCO4)c(-c3ccccn3)[nH]2)cc1,86
13,O=c1cc(N2CCOCC2)oc2c(-c3ccccc3)cccc12,65
14,O=C(c1cc2cc(O)ccc2[nH]1)c1cc2cc(O)ccc2[nH]1,33
15,COc1cc2nccc(Oc3ccc(NC(=O)Nc4cc(C)on4)c(Cl)c3)c2cc1OC,3
16,O=c1c(-c2ccc(F)cc2)c(-c2ccncc2)[nH]n1-c1ccc(Cl)cc1,80
17,N#Cc1c(NC(=O)c2cccc3ccccc23)sc2c1CCCC2,65
